Source: PubChem (National Center for Advancing Translational Sciences (NCATS))
HT1080 IDH1KD tx = HT-1080 IDH1 knockdown cell toxicity (counter line); HT-1080 IDH1 knockdown viability, ATP luminescence, 48 h; Potency, µM (highest dose often 46.1 µM), for the others: at the top dose activity, negative = toxicity, hits mostly cytotoxic; 360,000 compounds, 2% hits; AID 686971;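 note: 0% = DMSO wells and -100% = cell-free medium wells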
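Luminescent ATP read-out (CellTiter-Glo, 10 min at room temperature) after 48 h compound exposure at 37 °C gave viability of IDH1-knockdown HT-1080 cells. Activity was normalised to DMSO and cell-free wells, then fitted as concentration-response curves.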
KB-3-1 tox = KB-3-1 parental cell cytotoxicity; KB-3-1 viability, CellTiter-Glo ATP luminescence, 72 h; Potency, µM (titrated, usually from 46.1 µM), usual class: cytotoxic; 400,000 compounds, 1.4% hits; note: nearly all actives have a fitted effect of over 60% in size
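Screening of KB-3-1 cells (DMEM, 10% FBS, phenol-red free) ran from lowest to highest compound concentration; after 72 h at 37 °C viability was read luminescently and curves fitted.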
TDP1 cell CPT = growth inhibition of DT40 Tdp1-/-;hTDP1 cells with camptothecin (screen for TDP1 inhibitors); chicken DT40 Tdp1-/-;hTDP1 cells + 20 nM CPT, ATP luminescence, 48 h; Potency, µM (series often up to 46.2 µM), for the others: top-dose activity change, negative = growth inhibition, usual class: inhibitors; 420,000 compounds, 12% hits; note: nearly all actives have a fitted effect of over 55% in size
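Chicken DT40 Tdp1-/- cells stably complemented with human TDP1 were seeded at 400 cells/well in medium containing 20 nM camptothecin, exposed to pin-transferred compounds, and grown at 37 °C for at least 48 hr. Viability was read as ATP luminescence.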
HT1080-NT tox = kills 2HG-producing HT-1080-NT fibrosarcoma cells; HT-1080-NT fibrosarcoma viability, CellTiter-Glo ATP luminescence, 48 h; Potency, µM (top dose mostly 46.1 µM), for the others: top-dose activity, negative = less viability, hits mostly cytotoxic; 360,000 compounds, 1.6% hits; AID 686970;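 note: NT is the 2HG producing partner of a matched IDH1 knockdown line; 0% = DMSO-treated cells and -100% = media-only wells without cells; nearly all actives have a fitted effect of over 55% in size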
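Read-out is CellTiter-Glo luminescence after 10 minutes at room temperature, following 48 hours' compound treatment of HT-1080-NT cells (750 cells/well, RPMI, 5% FBS, 37 degrees C).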
TDP1 cell noCPT = qHTS for Inhibitors of human tyrosyl-DNA phosphodiesterase 1 (TDP1): qHTS in cells in absence of CPT. 420,000 compounds, 15% hits. DT40 Tdp1-/- hTDP1 cells, no CPT, ATP luminescence, 48 h. Potency, µM (top dose mostly 46.2 µM), inactives show at the top dose activity change, negative = growth inhibition, actives largely listed as inhibitors; note: nearly all actives have a fitted effect of over 55% in size
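Chicken DT40 Tdp1-/- cells stably complemented with human TDP1 were seeded at 400 cells/well with DMSO in place of 20 nM camptothecin. After compound pinning, cells grew at least 48 hr at 37 °C; viability read by CellTiter-Glo luminescence.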
KB-V1 MDR tox = kills drug-selected multidrug resistant KB-V1 cells; KB-V1 MDR cells viability, CellTiter-Glo, 72 h; Potency, µM (top dose mostly 46.1 µM), actives largely listed as cytotoxic; 400,000 compounds, 3.4% hits; AID 1347076; note: nearly all actives have a fitted effect of over 60% in size
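Potencies derive from concentration-effect curves fitted to normalized luminescence (CellTiter-Glo) of KB-V1 cells treated for 72 h at 37 degrees C in phenol-red-free DMEM containing 10% FBS.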
* marks the source's active call; other numbers are inactive results; i = inactive; ? = inconclusive; nt = no result shown; ! = not confirmed by another sample; [ ] = another dose, or the depositor's remark. Hits are enriched below; roughly 19% of the tested compounds scored in any of these assays. Calls come from the whole dose curve; as a rule, active = well fitted curve in the direction sought with a large enough effect; inconclusive = small, poorly fitted or top-dose-only effect, or another doubt; inactive = no such curve, though single readings can be large; an effect the other way counts as inactive or inconclusive. Unless noted, % is set by controls: 0 for no effect and ±100 for the full control effect; potency is the fitted concentration of half-maximal effect.

SMILES | HT1080 IDH1KD tx | KB-3-1 tox | TDP1 cell CPT | HT1080-NT tox | TDP1 cell noCPT | KB-V1 MDR tox
CCOC(=O)c1nn(-c2ccc(C)c(C)c2)c(=O)c2c(N)scc12 | -17% | i | 21µM* | -15% | ? | i
COc1ccc(C)cc1NC(=O)CSc1nc2ccccc2nc1N1CC(C)OC(C)C1 (stereo not drawn) | -12% | i | 23µM* | 9% | 26µM* | i
CN(CC(=O)Nc1ccc(F)cc1)c1ccc(S(=O)(=O)N2CCCCC2)cc1[N+](=O)[O-] | -22% | i | ? | -22% | ? | 13µM*
COc1ccc2nc(NC(=O)c3nc(S(=O)(=O)Cc4ccc(C)cc4)ncc3Cl)sc2c1 | nt | nt | 1.6µM* | nt | 2.3µM* | nt
CN(C)/C(Cn1cncn1)=C1/N=C(c2c(F)cccc2F)OC1=O | -2% | i | 5% | 3% | -17% | i
Cc1nc2ccccc2c(=O)n1NC(=O)c1ccc([N+](=O)[O-])cc1 | -5% | i | -13% | 1% | -11% | i
O=C(CCSc1ccc(Br)cc1)c1ccc(O)cc1 | -4% | i | 3.7µM* | -2% | 4.1µM* | i
C/C(=N\NC(=O)c1cccc([N+](=O)[O-])c1)c1ccco1 | 18% | i | -1% | 18% | 6% | i
O=S(=O)(c1ccccc1)N1CCN(CCO)CC1 | 11% | i | 7% | 9% | 0% | i
COc1ccc(CCNC(=O)c2cc(=O)c3cc(C)ccc3o2)cc1OC | 2% | ? | ? | -1% | 21µM* | ?
OC(CNCc1cccc(Cl)c1)c1ccccc1 (stereo not drawn) | -8% | i | -21% | -24% | ? | ?
Cc1cccc(C(=O)OCC(=O)N(CC(C)C)c2c(N)n(Cc3ccccc3)c(=O)[nH]c2=O)c1C | 0% | i | ? | 3% | ? | i
CC(C)N1CCC1(C)C(=O)Nc1ccccc1OC(F)F (stereo not drawn) | ? | ? | -21% | ? | ? | i
CC(=O)c1ccc(N2C(=O)N(CC(=O)c3ccc(C)cc3)c3ccccc3S2(=O)=O)cc1 | nt | i | ? | nt | 23µM* | i
CCC(OC(=O)C(CC(C)C)NC(=O)c1ccccc1)C(=O)Nc1nnc(C)s1 (stereo not drawn) | 0% | i | ? | 18% | 5.8µM* | i
Cc1cc(C)c(NC(=O)c2cc(S(=O)(=O)N3CCOCC3)ccc2F)c(C)c1 | -5% | i | ? | 0% | -23% | i
Cc1ccc(NC(=O)CCNS(=O)(=O)c2ccc3c(c2)CCC(=O)N3)cc1 | 28% | i | -9% | 17% | 15% | ?
O=C(Nc1ccc(F)c(Cl)c1)c1cc(C2CCCN(S(=O)(=O)c3cccc4cccnc34)C2)on1 (stereo not drawn) | -19% | i | ? | -11% | 26µM* | i
O=C(CSc1cccc2cccnc12)OCC(=O)c1ccccc1 | 33µM* | i | ? | 29µM* | ? | i
COc1cccc(N2CCN(C(=O)c3c4c(nc5ccccc35)C(=O)N(C3CCCCC3)C4)CC2)c1 | nt | i | 21µM* | nt | 16µM* | i
O=C(c1ccco1)N1CCN(c2ccc([N+](=O)[O-])cc2Cl)CC1 | -4% | i | ? | -6% | ? | ?
Cc1ccccc1CNC(=O)C(=O)NCCC1CCCCN1S(=O)(=O)c1cccs1 (stereo not drawn) | -29% | i | 18µM* | -8% | ? | ?
CCOC(=O)c1cc(NC(=O)Nc2ccc(Br)cc2)c(C)nc1C | -4% | i | ? | -10% | ? | i
CC[C@]1(O)C[C@H]2CN(CCc3c([nH]c4ccccc34)[C@@](C(=O)OC)(c3cc4c(cc3OC)N(C=O)[C@H]3[C@@](O)(C(=O)OC)[C@H](OC(C)=O)[C@]5(CC)C=CCN6CC[C@]43[C@@H]65)C2)C1 | nt | 0.12µM* | 0.24µM* | nt | 0.24µM*! | i
C=CC(C1=CC(=O)C(OC)=CC1=O)c1ccc(OC)cc1 (stereo not drawn) | nt | nt | 3.3µM* | nt | 2.9µM* | nt
SMILES | HT1080 IDH1KD tx | KB-3-1 tox | TDP1 cell CPT | HT1080-NT tox | TDP1 cell noCPT | KB-V1 MDR tox
COc1cccc(OC)c1OCCCCN1CCCC1 | 12% | i | -15% | 17% | -18% | i
CCCCN1CC[C@H]2C=CC[C@@H](C(=O)Nc3ccc(Cl)cc3Cl)[C@H]2C1=O | -6% | i | 16µM* | -1% | ? | ?
CCOC(=O)c1sc(NC(=O)c2ccncc2)c(C#N)c1C | -1% | 4.1µM* | 6.5µM* | ? | 5.2µM* | 2.6µM*
COc1ccccc1N(C)S(=O)(=O)c1ccc(C(=O)NCC2CCCCC2)cc1 | 6% | i | ? | 6% | 18µM* | ?
CN(CC(=O)Nc1cccc(F)c1)C(=O)c1ccc(C2SCCS2)cc1 | -18% | ? | ? | -5% | ? | 18µM*
CCSc1nc2ccccc2c(OCc2cc(C(=O)OC)ccc2OC)c1C(=O)OC | nt | i | 18µM* | nt | ? | ?
COc1ccccc1NS(=O)(=O)c1ccc(NN=C2CCCCC2)c([N+](=O)[O-])c1 | -3% | i | 18µM* | -11% | 26µM* | 16µM*
O=C(C1CCCCC1)N1CCN(S(=O)(=O)c2cccc([N+](=O)[O-])c2)CC1 | 3% | i | -23% | -3% | 10% | i
CC(NC(=O)Oc1cccc2ccccc12)c1ccccc1 (stereo not drawn) | -26% | i | ? | -14% | 26µM* | i
C=CCC[C@@H](Cc1ccc(F)cc1)C(=O)OC[C@H](Cc1c[nH]c2ccccc12)NC(=O)[C@@H](CC=C)CC(=O)N[C@H](CO)Cc1ccccc1 | -27% | i | ? | -20% | ? | ?
CCCCCCn1c(N2CCN(c3cccc(Cl)c3)CC2)nc2c1c(=O)[nH]c(=O)n2C | -6% | ? | ? | 0% | 23µM* | 16µM*
O=C1OCC2=C1C(c1ccc(F)cc1)c1cc3c(cc1N2)OCCO3 (stereo not drawn) | 0.18µM* | 0.16µM* | 0.18µM* | 0.18µM* | 0.18µM* | 0.033µM*
COCC(=O)Nc1cc(C(=O)N2CCN(c3ccccc3)C(=O)C2)cc2nc(-c3ccccc3)n(C)c12 | nt | nt | 4% | nt | 8% | nt
Cc1cnc(=O)[nH]c1SCc1cccc(C(F)(F)F)c1 | 0% | i | 2% | -6% | -11% | i
CCOC(=O)c1cccnc1SCC(=O)N(CC)c1cccc(C)c1 | 0% | i | 23µM* | -5% | ? | i
O=C(NCCc1ccc(Cl)cc1)c1cnc2sc(N3CCCCC3)nn2c1=O | nt | i | -16% | nt | -21% | i
COc1ccccc1CNc1nc(-c2ccco2)nn1S(C)(=O)=O | nt | i | ? | nt | ? | i
COc1ccccc1N1CCN(C(=O)c2cccc(S(=O)(=O)N3c4ccccc4CC3C)c2)CC1 (stereo not drawn) | ? | i | 23µM* | ? | ? | 3.7µM*
